# Legend:
# Settings in all cases: concentration: 1 μM, replicates: in singlicate; n = 1
# BMX = tested on: BMX
# BRAF = tested on: BRAF
# BRK = tested on: T1, BRK
# T1 construct: gene PTK6
# BRSK1 = tested on: BRSK1
# BRSK2 = tested on: BRSK2
# BTK = tested on: BTK
# BUB1 = tested on: BUB1
# CAMK1B = tested on: CAMK1B
# CAMK1D = tested on: CAMK1D
# CAMK1G = tested on: CAMK1G
# 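Note: KINOMEscan kinase panel screen.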
Compound,%Inh (BMX) [%],%Inh (BRAF) [%],%Inh (BRK) [%],%Inh (BRSK1) [%],%Inh (BRSK2) [%],%Inh (BTK) [%],%Inh (BUB1) [%],%Inh (CAMK1B) [%],%Inh (CAMK1D) [%],%Inh (CAMK1G) [%]
Fc1ccc(-c2ncn(C3CCNCC3)c2-c2ccnc(Oc3ccc(-c4ccccc4)cc3)n2)cc1 [SB-245391],0,23,7,14,16,57,20,4,30,4
O=C(Nc1n[nH]c2cc(-c3ccoc3)ccc12)C1CC1 [SB-738481],16,0,0,11,0,0,0,0,0,0
Cn1cc(-c2ccc3c(c2)CCN3C(=O)Cc2cccc(Cl)c2)c2c(N)ncnc21 [GSK2606590],4,11,56,7,0,0,0,0,32,25
CN(C)S(=O)(=O)c1cc(-c2ccc3nccc(-c4cccc(S(N)(=O)=O)c4)c3c2)cnc1N [GSK1669921],21,30,11,12,0,0,0,0,25,7
Cc1ccc(C(=O)Nc2ccc(Nc3ccnc4cc(-c5nccs5)ccc34)cc2O)cc1.Cl [GW494702],18,1,38,0,0,100,35,8,0,15
COc1ccc(-c2coc3ccc(-c4nnc(SCc5ccc(OC)c(C(F)(F)F)c5)o4)cc23)cc1,29,0,0,0,13,0,0,8,14,3
COc1cc(Nc2ncc3c(C)nc(-c4cc5ccccc5[nH]4)n3n2)cc(OC)c1OC [GW869516],25,0,36,0,14,0,0,0,8,0
O=C(Nc1n[nH]c2nc(-c3ccc(O)cc3)ccc12)C1CC1 [SB-710363],22,0,0,26,11,0,0,0,0,4
Cc1ccc(F)c(C(=O)Nc2cccc(-c3nn4ccccc4c3-c3ccnc(Nc4cccc(F)c4)n3)c2)c1F [GSK361061],48,68,74,12,0,0,42,0,18,12
C[C@@H](Oc1cc(-n2cnc3cc(-c4ccnc(NCCS(C)(=O)=O)c4)ccc32)sc1C(N)=O)c1ccccc1Cl [GSK907232],23,0,20,55,78,0,31,31,15,13
Cc1ccc(C(=O)N2CC[C@@H](O)C2)cc1-n1c(C)cc(OCc2ccc(F)cc2F)c(Br)c1=O,0,58,20,0,0,0,0,0,17,0
NCCCC(NC(=O)c1cc(Br)c(-c2ccnc3[nH]ccc23)s1)c1ccccc1.O=C(O)C(F)(F)F.O=C(O)C(F)(F)F (centres unmarked) [GSK1287544],7,0,3,28,0,0,21,10,18,0
C[C@@H]1CC[C@@H](C(=O)Nc2ccccc2)CN1c1cc(-c2ccc3c(N)n[nH]c3c2)nc(N)n1 [GSK2286062],24,0,3,0,0,0,16,0,23,6
COc1cc(Nc2nccc(N3CCC(NC(=O)Nc4cccc(C(C)=O)c4)C3)n2)cc(OC)c1OC (centres unmarked) [GSK1379753],1,0,8,5,0,0,31,0,20,0
c1ccc(-c2n[nH]cc2Nc2ccnc3ccccc23)nc1 [GW694077],6,0,0,0,0,0,88,49,30,9
COc1ccc(CNC(=O)NC2CCN(c3ccnc(Nc4ccc(F)cc4)n3)CC2)cc1 [GSK1379788],3,0,0,0,0,0,56,7,15,0

Compound,%Inh (BMX) [%],%Inh (BRAF) [%],%Inh (BRK) [%],%Inh (BRSK1) [%],%Inh (BRSK2) [%],%Inh (BTK) [%],%Inh (BUB1) [%],%Inh (CAMK1B) [%],%Inh (CAMK1D) [%],%Inh (CAMK1G) [%]
Cl.c1ccc(-c2ccc3c(Nc4ccc5[nH]ncc5c4)ccnc3c2)nc1 [GW440137],0,7,20,0,2,0,47,36,18,5
Nc1ncc(-c2cccnc2)c2scc(-c3ccc4c(c3)CCN4C(=O)Cc3ccccc3)c12 [GSK683281],20,0,68,27,0,0,0,0,22,21
CCS(=O)(=O)c1ccc(OC)c(Nc2nccc(-c3c(-c4cccc(NC(=O)c5c(F)cccc5F)c4)nn4ncccc34)n2)c1 [GSK326180],0,90,93.5,0,0,15,28,33,12,7
O=C(Nc1cccc(-c2nn3ccccc3c2-c2ccnc(Nc3cccc(F)c3)n2)c1)c1c(F)ccc(F)c1Cl [GSK357952],63,36,69,5,0,42,29,21,12,0
COc1cc(Nc2nccc(-c3c(-c4cccc(NC(=O)c5c(F)cccc5F)c4)nn4ccccc34)n2)cc(OC)c1OC [GSK323521],7,9,57,8,13,1,3,0,21,31
COc1ccc(Nc2nccc(N3CCC(NC(=O)Nc4cccc(OC)c4)C3)n2)cc1 (centres unmarked) [GSK1379742],0,2,10,4,0,0,29,17,0,0
Cn1cc(-c2[nH]c3cc(NC(=O)[C@H](N)C4CCCCC4)cc4c3c2C=NNC4=O)cn1,13,39,14,31,61,94.2,100,87,90.4,0
Cl.c1ccc(-c2ccc3c(Nc4ccc5[nH]ccc5c4)ccnc3c2)nc1 [GW440138],5,0,28,0,0,0,64,11,0,0
Cl.Cl.NCC(NCc1ccc(-c2ccnc3[nH]ccc23)s1)c1ccccc1 (centres unmarked) [GSK1321565],8,0,0,0,0,0,64,59,17,11
CN(c1ccc(NC(=O)Nc2cc(C(F)(F)F)ccc2F)cc1)c1ccnc(Nc2ccc(S(N)(=O)=O)cc2)n1 [GW809893],71,66,76,15,8,25,0,0,38,0
COc1cc2c(cc1OCCN1CCNCC1)ncc1c3ccc(C#N)cc3[nH]c21,17,28,0,25,0,2,99,28,30,14
Cl.NC(=O)c1cccc(Nc2nccc(Nc3ccc(Oc4c(Cl)cccc4Cl)c(Cl)c3)n2)c1 [GW659009],0,6,76,0,0,36,17,0,2,0
COC(=O)Nc1nc2ccc(Oc3ccc(NC(=O)Nc4cc(C(F)(F)F)ccc4F)cc3)cc2n1C.Cl [GW692089],5,57,0,0,26,59,42,0,1,0
CNC(=O)c1ccccc1Nc1nc(Nc2ccc(N3CCOCC3)cc2)ncc1Cl.Cl [GSK1576028],91.4,72,94.6,78,92.4,96.9,96.7,39,54,30
O=C(Nc1cccc(Oc2ccc3nc(NC(=O)C4CC4)cn3n2)c1)c1ccccc1C(F)(F)F,0,65,0,6,0,16,0,0,3,0
CC(=O)Nc1nc2cnc(Nc3cc(NC(=O)c4cccc(C5(C#N)CC5)c4Cl)ccc3C)nc2s1,1,99.4,30,10,0,0,0,0,30,0

# Source: article PMC5540273 (PLoS ONE, 2017)
